Compounds with a hit are over-represented: about 2.9% of the library has one in this group of screens.
Fam108B counter: mouse Fam108B serine hydrolase inhibitors, primary screen, counter-screen for RBBP9 inhibitor project, biochemical, fluorescence polarization | AID 1947, 2009 | recombinant Fam108B, FP-Rh probe fluorescence polarization | inhibition, % at 9.51 µM | 300,000 compounds, 0.33% hits;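 active = inhibition above the screen mean inhibition plus 3 SD, computed separately per campaign, cut at about 18% in these data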;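 also: inhibitors lower polarization as less probe binds the enzyme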
pPAFAH FP inh: pPAFAH enzyme inhibitors, primary screen, biochemical, fluorescence polarization, human; inhibition, % at 3.39 µM; recombinant pPAFAH, FP-rhodamine probe fluorescence polarization; 330,000 compounds, 1.5% hits; Platelet-activating factor acetylhydrolase (Homo sapiens), Q13093;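 active = inhibition above the mean inhibition across the screen plus 3 SD, cut at about 25% in these data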;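 also: inhibitors block binding of the rhodamine activity-based probe so polarization drops; 0% = enzyme with DMSO and 100% = wells lacking pPAFAH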
Target sequence (Q13093 whole entry, looked up): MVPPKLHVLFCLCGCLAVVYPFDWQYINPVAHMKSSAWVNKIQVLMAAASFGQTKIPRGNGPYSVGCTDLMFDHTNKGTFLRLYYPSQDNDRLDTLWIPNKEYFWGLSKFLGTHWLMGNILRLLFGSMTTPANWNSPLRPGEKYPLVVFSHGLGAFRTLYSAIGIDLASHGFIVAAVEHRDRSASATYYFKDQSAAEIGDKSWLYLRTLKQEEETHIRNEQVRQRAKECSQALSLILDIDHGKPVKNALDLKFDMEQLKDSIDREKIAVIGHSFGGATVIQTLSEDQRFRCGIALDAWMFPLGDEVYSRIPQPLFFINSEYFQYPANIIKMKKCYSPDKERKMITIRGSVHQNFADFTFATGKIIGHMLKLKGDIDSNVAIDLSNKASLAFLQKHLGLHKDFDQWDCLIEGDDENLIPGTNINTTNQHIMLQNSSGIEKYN
PAFAH1B2 FP inh: PAFAH1B2 enzyme inhibitors, primary screen, biochemical, fluorescence polarization, human. 340,000 compounds, 1.2% hits. inhibition, % at 3.39 µM. recombinant PAFAH1B2, FP-rhodamine activity probe;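 active = inhibition above the mean of all tested compounds plus 3 SD, cut at about 24% in these data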;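 also: 0% = enzyme with DMSO and 100% = wells lacking PAFAH1B2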
PAFAH2 inh: PAFAH2 enzyme inhibitors, primary screen, biochemical, fluorescence polarization, human; recombinant PAFAH2, FP-rhodamine activity probe; inhibition, % at 3.39 µM; 340,000 compounds, 0.99% hits; AID 492956, 2010;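 active = inhibition above the mean over all tested compounds plus 3 SD, cut at about 30% in these data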;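 also: inhibitors block probe labeling of enzyme so polarization drops; 0% = enzyme with DMSO and 100% = wells lacking PAFAH2 protein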
PAFAH1B3 FP inh: PAFAH1B3 enzyme inhibitors, primary screen, biochemical, fluorescence polarization, human. recombinant PAFAH1B3, FP-rhodamine probe. inhibition, % at 3.39 µM. 340,000 compounds, 0.28% hits. AID 492972, 2010;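 active = inhibition above the screen-wide average of all tested compounds plus 3 SD, cut at about 25% in these data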;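 also: 0% = enzyme with DMSO only and 100% = wells lacking PAFAH1B3 protein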
Target sequence (Q15102 whole entry, looked up): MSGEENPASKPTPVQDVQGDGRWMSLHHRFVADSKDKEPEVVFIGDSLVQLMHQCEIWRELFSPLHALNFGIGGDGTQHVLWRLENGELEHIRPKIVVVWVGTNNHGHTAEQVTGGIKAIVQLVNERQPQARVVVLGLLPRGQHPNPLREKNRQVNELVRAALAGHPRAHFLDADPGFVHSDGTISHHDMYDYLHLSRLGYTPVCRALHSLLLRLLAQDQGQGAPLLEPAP
PME-1 primary: PME-1 inhibitors via competitive probe labeling, primary screen, biochemical, fluorescence polarization, FP-Rh probe, HTS; recombinant PME-1; 320,000 compounds, 0.53% hits; inhibition, % at 5.9 µM;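 active = inhibition above the campaign mean of all compounds plus 3 SD, cut at about 26% in these data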;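 also: competitive labeling of PME-1 active site by serine hydrolase directed probe; 0% = PME-1 with DMSO and 100% = wells lacking PME-1 enzyme; inhibitors block probe labeling so polarization falls and inhibition rises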
Fam108b inh conf: mouse Fam108b serine hydrolase inhibitors, confirmation, counter-screen for RBBP9 inhibitor project, biochemical, fluorescence polarization, triplicate. inhibition, % at 9.51 µM. 930 compounds, 44% hits. AID 1978, 2009. recombinant Fam108b, FP-Rh probe fluorescence polarization. shares compounds with Fam108B counter;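 active = inhibition above a limit from the primary screen, the mean over all compounds plus 3 SD, cut at about 19% in these data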;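 also: 0% = median of active Fam108b wells and 100% = catalytically dead S170A mutant; inhibitors free the probe so polarization falls as inhibition rises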
Fam108b ABPP HTS: inhibition of mouse Fam108b by HTS hits, late-stage follow-up, biochemical, gel-based ABPP, soluble recombinant form; fluorophosphonate probe; 260 compounds, 44% hits; inhibition, % at 20 µM; shares compounds with Fam108B counter; in the data active = inhibition above about 40%
Starred values were filed as active, the others as inactive; ! = not confirmed by another sample.

Cn1c(-c2cc(Cl)ccc2O)nc2c1c(=O)[nH]c(=O)n2Cc1ccccc1 was read as Fam108B counter -5, pPAFAH FP inh 4 and PME-1 primary 11.
COc1ccccc1N1CCN(C2CC(=O)N(c3cccc(Cl)c3)C2=O)CC1 (stereo unspecified) was read as Fam108B counter 5, pPAFAH FP inh 4, PAFAH1B2 FP inh -1, PAFAH2 inh 9, PAFAH1B3 FP inh -1 and PME-1 primary 3.
COc1ccc(OC)c(Nc2nc(-c3sc(NC(=O)c4ccccc4)nc3C)cs2)c1 was read as Fam108B counter 19*, pPAFAH FP inh 6, PME-1 primary 21 and Fam108b inh conf 16.
O=C(Nc1ccccc1C(F)(F)F)NC1(C(=O)N2CCOCC2)CCCCC1 was read as PAFAH1B2 FP inh 1, PAFAH2 inh 29 and PAFAH1B3 FP inh 9.
Screening O=[N+]([O-])c1ccc(O)c(Nc2ncnc3ccc(Br)cc23)c1 returned Fam108B counter 20*, pPAFAH FP inh 3, PAFAH1B2 FP inh 17, PAFAH2 inh 10, PAFAH1B3 FP inh 17, PME-1 primary 32* and Fam108b inh conf 11.
`C/C(=C\c1cc2ccccc2o1)C1Nc2cccc3cccc(c23)N1` gave pPAFAH FP inh 2, PAFAH1B2 FP inh -2, PAFAH2 inh -5, PAFAH1B3 FP inh 15 and PME-1 primary 26.
`Cc1ccc(OC(C)C(=O)N(Cc2cccs2)C2CCS(=O)(=O)C2)cc1C` (stereo unspecified) gave Fam108B counter -5, pPAFAH FP inh 2, PAFAH1B2 FP inh 8, PAFAH2 inh -6, PAFAH1B3 FP inh 10 and PME-1 primary 1.
`COc1ccccc1CNC(=O)COC(=O)COc1ccccc1F` gave pPAFAH FP inh 8, PAFAH1B2 FP inh 2, PAFAH2 inh 3, PAFAH1B3 FP inh -2 and PME-1 primary 2.
COc1ccc(C(OCC(O)CNCCc2ccccc2)c2ccc(OC)cc2)cc1 (stereo unspecified) was read as PAFAH1B2 FP inh 1, PAFAH2 inh 5 and PAFAH1B3 FP inh 7.
Screening CSc1nc2ccc(NS(=O)(=O)c3ccc(CNC(C)=O)cc3)cc2s1 returned pPAFAH FP inh 32*, PAFAH1B2 FP inh -3, PAFAH2 inh -2, PAFAH1B3 FP inh 0 and PME-1 primary 3.
Screening S=c1[nH]nc(-c2ccc(Cl)cc2)n1/N=C/c1ccco1 returned Fam108B counter 1, pPAFAH FP inh 4, PAFAH1B2 FP inh 6, PAFAH2 inh 8, PAFAH1B3 FP inh 6 and PME-1 primary -3.
`CN(C(=O)c1cccc(NC(=O)Cc2ccc(NC(=O)C3CCCN(C(=O)C4CCC4)C3)cc2)c1)C1CCCC1` (stereo unspecified) gave PAFAH1B2 FP inh 8, PAFAH2 inh 6 and PAFAH1B3 FP inh 3.
Screening Cc1ccc(/C=C\c2nccc3c2[nH]c2ccccc23)cc1 returned Fam108B counter 24*, pPAFAH FP inh 9, PAFAH1B2 FP inh -4, PAFAH2 inh -2, PAFAH1B3 FP inh -5, PME-1 primary -45 and Fam108b inh conf 10.
COc1ccccc1CC(=O)NNS(=O)(=O)c1ccc([N+](=O)[O-])cc1 was read as Fam108B counter 21*, pPAFAH FP inh 2, PAFAH1B2 FP inh 6, PAFAH2 inh 11, PAFAH1B3 FP inh 12, PME-1 primary -4 and Fam108b inh conf -13.
For O=c1c2ccccc2nc2n1C(CSCc1ccc(Cl)cc1Cl)CS2 (stereo unspecified) the results were Fam108B counter 8, pPAFAH FP inh 4, PAFAH1B2 FP inh 39*, PAFAH2 inh 12, PAFAH1B3 FP inh 10 and PME-1 primary 2.
Screening O=C(COC(=O)c1ccncc1)NCCCc1ccccc1 returned Fam108B counter -1, pPAFAH FP inh 12, PAFAH1B2 FP inh -1, PAFAH2 inh 3, PAFAH1B3 FP inh 0 and PME-1 primary 4.
Screening NNc1nc2c(-c3ccc(Cl)cc3)nnn2c2ccccc12 returned Fam108B counter 55*, pPAFAH FP inh 1, PAFAH1B2 FP inh -3, PAFAH2 inh -2, PAFAH1B3 FP inh -4, PME-1 primary -16, Fam108b inh conf 65* and Fam108b ABPP HTS 0.
O=S(=O)(NCC(c1cccnc1)N1CCN(Cc2ccccc2)CC1)c1cc(F)ccc1F (stereo unspecified) was read as Fam108B counter -2, pPAFAH FP inh 6, PAFAH1B2 FP inh 3, PAFAH2 inh -2, PAFAH1B3 FP inh 4 and PME-1 primary 0.
`COc1cc(/C=C2\CC/C(=C\c3cc(OC)c(OC)c(OC)c3)C2=O)cc(OC)c1OC` gave Fam108B counter -3, pPAFAH FP inh 3, PAFAH1B2 FP inh 6, PAFAH2 inh 0, PAFAH1B3 FP inh 3 and PME-1 primary -8.
O=[N+]([O-])c1ccc(NN=Cc2c[nH]c3ccccc23)c(S(=O)(=O)Nc2ccc(Cl)cc2)c1 was read as Fam108b ABPP HTS 90*.
`Cc1ccc(Cl)cc1NC1=C/C(=N\S(=O)(=O)c2cccs2)c2ccccc2C1=O` gave Fam108B counter 24*, pPAFAH FP inh 25*, PAFAH1B2 FP inh 28*!, PAFAH2 inh 31*, PAFAH1B3 FP inh 58*, PME-1 primary 24 and Fam108b inh conf 20*.
`O=C(NNS(=O)(=O)c1ccc(F)cc1)c1cc(Cl)ccc1O` gave PAFAH1B2 FP inh 26*, PAFAH2 inh 8 and PAFAH1B3 FP inh 9.
Cc1cc2nc(-c3ccc(SCc4ccc(C#N)cc4)nc3)[nH]c2cc1C was read as Fam108B counter 26*, pPAFAH FP inh 7, PAFAH1B2 FP inh 1, PAFAH2 inh -5, PAFAH1B3 FP inh -1, PME-1 primary 3 and Fam108b inh conf 6.
